# Compound activity deposited in PubChem BioAssay by National Center for Advancing Translational Sciences (NCATS).
# The list is not random: actives were taken first. Their share in the collection is about 17%.
# ATXN2 expr inh – reduces ATXN2 reporter expression in HEK-293 cells. 360,000 tested, 0.72% active. AID 1745845. HEK-293 ATXN2-luciferase reporter, luminescence, 24 h. Potency, µM (doses to about 57 µM), without a hit: at the highest dose activity change, negative = inhibition, most hits filed as inhibitors; also: % is scaled to controls: 0 for no effect and ±100 for the full control effect; nearly all actives have a fitted effect of over 55% in size
#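 ATXN2-luciferase reporter cells (luciferase flanked by upstream and downstream ATXN2 gene portions) were treated 24 h at 37 °C with compounds at up to 57 uM. SteadyGlo luminescence gave expression; GF-AFC fluorescence gave viability.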
# ATXN viability – viability counter-screen for ATXN expression inhibitors | 400,000 tested, 0.49% active | Potency, µM (series often up to 56.7 µM), most hits filed as cytotoxic | S2 cells (HEK-293 line with an ATXN2-luciferase reporter) viability, CellTiter-Fluor protease fluorescence, 24 h; also: nearly all actives have a fitted effect of over 40% in size
# DT40 TDP1 CPT – DT40-hTDP1 cell growth loss with CPT; chicken DT40 Tdp1-/-;hTDP1 cells + 20 nM CPT, ATP luminescence, 48 h; 420,000 tested, 12% active; Potency, µM (doses to about 46.2 µM), inactives show at the highest dose activity change, negative = growth inhibition, usual class: inhibitors; also: % is scaled to controls: 0 for no effect and ±100 for the full control effect; nearly all actives have a fitted effect of over 55% in size
#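 Cell growth measured by CellTiter-Glo luminescence after a minimum 48 h, 37 C compound exposure with 20 nM CPT in Tdp1-knockout DT40 cells stably expressing hTDP1, seeded 400/well; qHTS titration format.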
# HepG2 tox – HepG2 cytotoxicity, counter-screen for TGF-b inhibitors; HepG2 CAGA-GFP viability, ATP luminescence, 18 h; Potency, µM (top dose mostly 46.1 µM), inactives show at the highest dose activity change, negative = cytotoxicity, usual class: cytotoxic; 410,000 tested, 0.76% active; AID 588856
#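 CellTiter-Glo luminescence gave cytotoxicity after 18 hours at 37 degrees C. The cells were HepG2 CAGA-GFP in 1% FBS DMEM, stimulated with 500 pg/mL TGF-beta after compound addition. %Activity was normalised to no-cell wells (complete cell-killing) and DMSO (no toxicity), and curves were fitted and classified.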
# DT40 TDP1 no CPT – qHTS for Inhibitors of human tyrosyl-DNA phosphodiesterase 1 (TDP1): qHTS in cells in absence of CPT | 420,000 tested, 15% active | AID 686978, 2013 | DT40 Tdp1-/- hTDP1 cells, no CPT, ATP luminescence, 48 h | Potency, µM (doses to about 46.2 µM), without a hit: top-dose activity change, negative = growth inhibition, usual class: inhibitors; also: % is scaled to controls: 0 for no effect and ±100 for the full control effect; nearly all actives have a fitted effect of over 55% in size
#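 Growth of hTDP1-complemented DT40 Tdp1-knockout cells is measured by ATP luminescence after at least 48 hr compound exposure at 37 °C, with DMSO substituting for the 20 nM CPT used in the parallel screen.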
# TGFb SMAD3 inh – TGF-b pathway inhibition | Potency, µM (series often up to 46.1 µM), without a hit: top-dose activity, negative = inhibition, most hits filed as inhibitors | HepG2 CAGA-GFP TGF-b/SMAD3 reporter, GFP fluorescence, 18 h; TGF-beta stimulated, 500 pg/mL final | 410,000 tested, 1.2% active; also: % is scaled to controls: 0 for no effect and ±100 for the full control effect; nearly all actives have a fitted effect of over 65% in size
#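 TGF-beta reporter screen: HEPG2 CAGA-GFP, 1% FBS, 500 pg/mL TGF-beta final, 18 h; per-cell GFP summed per well; curves fitted and categorized by class.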
# * hit, by the source's call; i = inactive; u = inconclusive; x = not tested or not shown; [ ] = another dose, or the depositor's remark. Calls follow the shape of the dose curve; as a rule, active = well fitted curve in the direction sought with a large enough effect; inconclusive = small, poorly fitted or top-dose-only effect, or another doubt; inactive = no such curve, though single readings can be large; an effect the other way counts as inactive or inconclusive. Potency is read from the fitted curve at half-maximal effect.
SMILES,ATXN2 expr inh,ATXN viability,DT40 TDP1 CPT,HepG2 tox,DT40 TDP1 no CPT,TGFb SMAD3 inh
COc1cc(C2C(C(=O)Nc3ccc(C)cc3C)=C(C)Nc3nc4ccccc4n32)cc(OC)c1OC (stereo not drawn),6%,i,-12%,-3%,-9%,-14%
CC(C)c1cc2c(c(O)c1O)[C@@]13CCCC(C)(C)C1CC2OC3=O (stereo partly drawn),u,u,5.2µM*,-28%,8.2µM*,13µM*
CCCOc1ccccc1-n1sc2c(c1=S)-c1cc(OC)cc3c1N(C(=O)C3=O)C2(C)C,u,u,16µM*,-34%,16µM*,u
C/C=C/COC(=O)c1[nH]c2c(c1C)C(=O)CC(c1ccc(N(C)C)cc1)C2 (stereo not drawn),-24%,u,26µM*,-23%,16µM*,-7%
Cc1ccc(S(=O)(=O)c2nc(-c3ccccc3Cl)oc2N(C)C)cc1,-16%,i,7.3µM*,-6%,10µM*,-12%
O=C(NCCSCc1ccc(Cl)cc1)C1CCN(S(=O)(=O)Cc2ccccc2)CC1,-11%,i,-27%,-7%,-12%,-27%
COCCN1CCc2nc(SCC(=O)Nc3ccc(Br)cc3)[nH]c(=O)c2C1,11%,i,-1%,-33%,1%,-18%
CCCCC(=O)O,8%,i,10%,1%,-10%,2%
Cc1ccc2cc(CN(CCc3ccccc3)C(=S)NCCCN(C)C)c(=O)[nH]c2c1,u,u,u,-89%,26µM*,u
Cc1ccc(OCC(=O)c2c(O)c3ccccc3oc2=O)cc1C,2%,u,u,3%,15µM*,5%
CC(=O)Nc1ccc(-c2ccnc3c2CC(C)(C(=O)NC(C)C)O3)cc1 (stereo not drawn),8%,i,-11%,-6%,-21%,8%
Cc1nn(Cc2ccccc2)c(C)c1NC(=O)c1noc2c1CCc1ccccc1-2,u,u,u,-31%,u,u
COc1ccc(S(=O)(=O)c2c(C(=O)c3ccc(C)c(C)c3)cnc3ccc(C)cc23)cc1,u,u,7.3µM*,3%,6.5µM*,1%
Cc1ccccc1NC(=S)N/N=C/C(C)c1ccccc1 (stereo not drawn),13%[11.3 µM],i,10µM*,4%,13µM*,0%
CCOc1ccccc1N1CCN(CC(=O)N(C)CC(=O)Nc2ccccc2CC)CC1,x,i,-8%,-72%,-20%,-7%
CCOC(=O)/C(C#N)=C1/C=Cc2ccccc2N1CC,3%,u,-20%,15%,-9%,15%
COc1cc(C(=O)N2CCc3c([nH]c4ccccc34)C2c2ccc(C)cc2)cc(OC)c1OC (stereo not drawn),x,x,16µM*,-26%,u,u
O=C(Nc1ccc2c(c1)CCC2)c1cccc(S(=O)(=O)N2CCN(c3ccccc3)CC2)c1,-4%,i,-22%,-10%,-20%,-3%
COc1ccc(N2C(=O)CCSC23C(=O)N(Cc2ccc(F)cc2)c2ccccc23)cc1Cl (stereo not drawn),x,x,9.2µM*,-47%,8.2µM*,0%
COc1ccc(C2=NOC(C(=O)NCc3ccco3)C2)cc1 (stereo not drawn),20%,i,4µM*,2%,2.8µM*,0%
O=C(NCCCc1ccccc1)c1ccc(CS(=O)Cc2ccc(Cl)cc2)o1 (stereo not drawn),x,i,3%,20%,u,12%
NS(=O)(=O)c1ccc(S(=O)(=O)N2CCCC(c3ccccc3)C2)cc1 (stereo not drawn),x,i,u,3%,23µM*,-12%
COc1cc([N+](=O)[O-])ccc1NC(=O)CN(C)C,-14%,i,3%,-1%,-16%,-3%
Cc1ccc(NC(=O)C(c2ccccc2)N2Cc3ccccc3C2=O)cc1Cl (stereo not drawn),x,x,u,4%,-14%,u
COc1cccc(-c2cc(C(=O)N3CC4(C)CC3CC(C)(C)C4)no2)c1 (stereo not drawn),2%,i,u,-15%,21µM*,u
SMILES,ATXN2 expr inh,ATXN viability,DT40 TDP1 CPT,HepG2 tox,DT40 TDP1 no CPT,TGFb SMAD3 inh
O=C(COC(=O)CC1CCCC1)Nc1ccc(Cl)cc1,-9%,i,-8%,-7%,2%,5%
CC(=O)N(CCCc1ccc(C(C)(C)C)cc1)CCCN(C)C,-6%,i,15µM*,-43%,u,-3%
Cc1ccc(C2N=C(Nc3nc4ccccc4o3)NC3=C2C(=O)CC(C)(C)C3)cc1 (stereo not drawn),x,x,7.1µM*,6%,4.5µM*,1%
NC(=NC1C2CC3CC(C2)CC1C3)Nc1ccc(I)cc1 (stereo not drawn),x,x,4.1µM*,x,3.7µM*,x
COc1ccc(N2CCN(C(=O)CCS(=O)(=O)c3cc4c(cc3Cl)NC(=O)CO4)CC2)cc1,-11%,i,x,-20%,x,2%
Cc1ccc(C(=O)c2cn(Cc3c(F)cccc3Cl)c3nc(C)ccc3c2=O)cc1,5%,i,-8%,5%,u,-2%
Cn1cc(S(=O)(=O)Nc2ccc(F)c(Cl)c2)c(=O)n(C)c1=O,-6%,i,-3%,0%,5%,-6%
COc1cc(-c2cc(=O)c3c(C)cc(O)cc3o2)cc(OC)c1OC,5%,i,u,1%,8.2µM*,18%
COc1ccccc1N1CCN(CCOc2c(OC)cccc2OC)CC1,-16%,i,18µM*,-24%,u,-18%
CN(C)S(=O)(=O)c1cccc(NC(=O)/C=C/c2ccc(S(=O)(=O)N3CCOCC3)cc2)c1,-16%,i,15µM*,0%,18µM*,-2%
O=C(c1ccc2c(c1)N(Cc1ccc(Cl)cc1)C(=O)c1ccccc1S2=O)N1CCC(Cc2ccccc2)CC1 (stereo not drawn),u,i,12µM*,-41%,9.2µM*,u
Cc1ccc(-c2nc(CS(=O)(=O)CC(=O)NC3CCC(C)CC3)c(C)o2)cc1 (stereo not drawn),x,i,u,-34%,u,u
O=C(CSc1nnc(-c2ccccn2)o1)Nc1ccc(F)cc1,6%,i,-21%,8%,12%,3%
CC1=C(C(=O)Nc2cccnc2)C(c2ccccc2)n2nc(SCc3ccccc3)nc2N1 (stereo not drawn),10%,i,-24%,3%,-23%,6%
COc1cccc(-c2nn(C)c3sc(C(=O)N4CCOCC4)cc23)c1,2%,i,-26%,-17%,u,0%
